Results filed as inconclusive are left out. A call without a number means that no potency is given here. A number with no mark means an inactive call. Active and inactive are the calls of the source. Calls follow the shape of the dose curve; as a rule, active = well fitted cell-killing curve with a large enough effect in the repeat runs; inconclusive = weak or mixed curves, or effect the other way; inactive = no such curve, though single readings can be large or run the other way.
assay: qHTS assay for small molecule activators of the heat shock response signaling pathway - cell viability counter screen (AID 743209); conditions: HSE-bla HeLa viability, CellTiter-Glo luminescence, 5 h; series mostly up to 62.6 µM; activity change, negative = cytotoxicity: at the top concentration; also: nearly all actives have a fitted effect of over 50% in size
Source text: U.S. Tox21 Program National Center for Advancing Translational Sciences [NCATS] NIH Chemical Genomics Center [NCGC] U.S. Environmental Protection Agency [EPA] National Institutes of Environmental Health Sciences [NIEHS] National Toxicology Program [NTP] U.S. Food and Drug Administration [FDA] Tox21 Assay Overview: Various chemicals, environmental and physiological stress conditions may lead to the activation of heat shock response/ unfolded protein response (HSR/UPR). There are three heat shock transcription factors (HSFs) (HSF-1, -2, and -4) mediating transcriptional regulation of the human HSR. To identify the compounds that activate HSR signaling, HSE-bla HeLa cell line (Invitrogen, Carlsbad, CA, USA) containing a beta-lactamase reporter gene under the control of the heat shock response elements was used to screen Tox21 10K compound library. The cytotoxicity of the Tox21 compound library against the HSE-bla HeLa cell line was tested in parallel by measuring the cell viability using CellTiter-Glo assay (Promega, Madison, WI) in the same wells.
Tox21 Assay Protocol Summary: The CellSensor HSE-bla HeLa cells (Invitrogen, Carlsbad, CA, USA) were dispensed at 1500 cells/6uL/well into 1536-well black wall/clear bottom plates using a Multidrop combi (Thermo Fisher Scientific, Waltham, MA) dispenser. After the assay plates were incubated at 37 C and 5% CO2 overnight, 23 nL of compounds dissolved in DMSO, positive controls or DMSO only was transferred to the assay plate by a Pintool station (Kalypsys, San Diego, CA). The plates were incubated at 37 C for 5 h. After 1 uL of LiveBLAzerTM B/G FRET substrate was added using a Flying Reagent Dispenser (FRD, Beckman Coulter, Indianapolis, IN, USA), the plates were incubated at room temperature for 2.5 h, and fluorescence intensity was measured by an Envision plate reader (PerkinElmer, Shelton, CT). For cell viability readout that measures cytotoxicity, 3 ul/well of CellTiter-Glo reagent was added into the assay plates using a FRD. After 30 min incubation at room temperature, the luminescence intensity in the plates was measured using a ViewLux (PerkinElmer) plate reader.
Potency is read from the fitted curve at half-maximal effect.

Row | SMILES | Potency | activity change, negative = cytotoxicity
1 | CCC(C)C=O (stereo not given) | inactive | –
2 | CC1=C(/C=C/C(C)=C/C=C/C(C)=C/CO)C(C)(C)CCC1 | inactive | –
3 | C=C1CC[C@H](O)CC1=C/C=C1\CCC[C@]2(C)[C@@H]([C@H](C)/C=C/[C@H](C)C(C)C)CC[C@@H]12 | – | -1.74%
4 | O=C(O)c1ccc([N+](=O)[O-])cc1 | inactive | –
5 | C=C1C2CCC(C2)C1(C)C (stereo not given) | inactive | –
6 | C[C@@H]1O[C@@H](OC[C@H]2O[C@@H](Oc3c(-c4ccc(O)c(O)c4)oc4cc(O)cc(O)c4c3=O)[C@H](O)[C@@H](O)[C@@H]2O)[C@H](O)[C@H](O)[C@H]1O | inactive | –
7 | NS(=O)(=O)c1cc2c(cc1Cl)NC=NS2(=O)=O | inactive | –
8 | COC(=O)c1ccc(C(=O)OC)cc1 | inactive | –
9 | CCCCCC/C=C/CCCCCCCC(=O)O | inactive | –
10 | C=C(C)C(=O)OCCCCCC | inactive | –
11 | CC(C)(N=C=O)c1cccc(C(C)(C)N=C=O)c1 | inactive | –
12 | CCc1ccc(O)cc1 | inactive | –
13 | c1ccc2[nH]cnc2c1 | inactive | –
14 | OC1CCCC1 | inactive | –
15 | CN(C)c1cccc(O)c1 | inactive | –
16 | COCC(C)O (stereo not given) | inactive | –
17 | C=C(C)C(=O)OCC(CC)(COC(=O)C(=C)C)COC(=O)C(=C)C | 12.1 µM (active) | –
18 | O=C(c1cc(O)c(O)c(O)c1)c1ccc(O)c(O)c1O | inactive | –
19 | O=C(O)c1cc(-c2ccccc2)nc2ccccc12 | – | 12.5%
20 | Clc1cc(Cl)c(Cl)cc1Cl | inactive | –

Row | SMILES | Potency | activity change, negative = cytotoxicity
21 | CC(=O)[C@@]1(O)CC[C@H]2[C@@H]3CCC4=CC(=O)CC[C@]4(C)[C@H]3CC[C@@]21C | inactive | –
22 | CCCCCCCCCCCCOCC1CO1 (stereo not given) | inactive | –
23 | O=S(=O)(Oc1ccc(Cl)cc1Cl)c1ccccc1 | inactive | –
24 | CC(=O)Nc1ccc(C(=O)O)cc1 | inactive | –
25 | O=C1CCCCC1 | inactive | –
26 | NC(=O)NNc1ccccc1 | – | 5.5%
27 | CCCCOCCO | inactive | –
28 | CC(C)(C)C1CCC(O)CC1 (stereo not given) | inactive | –
29 | COC(=O)c1ccccc1O | inactive | –
30 | CCCCCCCCCC(=O)O | inactive | –
31 | O=C(c1ccc(O)cc1)c1ccc(O)cc1O | inactive | –
32 | OCC1CCCO1 (stereo not given) | inactive | –
33 | O=c1c(-c2ccc(O)cc2)coc2cc(O)ccc12 | – | -6.29%
34 | O=C(Cl)c1c(Cl)c(Cl)c(C(=O)Cl)c(Cl)c1Cl | inactive | –
35 | C=C(C)C(=O)OCCC[Si](OC)(OC)OC | inactive | –
36 | CNC[C@H](O)[C@@H](O)[C@H](O)[C@H](O)CO | inactive | –
37 | CN(CCOc1ccc(CC2SC(=O)NC2=O)cc1)c1ccccn1 (stereo not given) | inactive | –
38 | O=[N+]([O-])c1cc(N(CCO)CCO)ccc1NCCO | inactive | –
39 | CS(=O)(=O)Nc1ccc([N+](=O)[O-])cc1Oc1ccccc1 | inactive | –
40 | Cc1cc(=O)[nH]c(C(C)C)n1 | inactive | –

— PubChem BioAssay (Tox21)
